Screening data: PubChem BioAssay, several laboratories
Hits are enriched below; roughly 4.1% of the tested compounds scored in any of these assays.
M18AAP inhibitor: blocks P. falciparum M18 aspartyl aminopeptidase; 290,000 compounds, 1.2% hits; AID 1822; inhibition, % at 7.35 µM; recombinant PfM18AAP, H-Glu-NHMec fluorogenic cleavage;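 active means inhibition above the campaign mean inhibition over all tested compounds plus 3 SD, cut at about 28% in these data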;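 further: 0% = plate median of test compound wells and 100% = 2 mM ZnCl2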
CaV13 FRET inh: Disruptors of the CACNA1D IQ motif to Ca2+-dependent inactivation inhibitor domain association, primary screening, Förster resonance energy transfer in intact living …; HEK cells, CFP/YFP FRET ICDI-IQ, plate reader, 10 min; percent FRET-ratio fall versus neutral wells; inhibition, % at 12.3 µM; 340,000 compounds, 0.098% hits;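 active means mean replicate inhibition of at least 30% and at least 1% of replicates passing that level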;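 further: 0% = median of the neutral control wells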
IDE act: IDE (human) activation, cell-based; HEK cells, FAbeta-B cleavage, fluorescence polarization; 0% vehicle, 100% cell-free pure enzyme wells; activation, % at 5.96 µM; 340,000 compounds, 0.073% hits; AID 493087;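 active means activation above the mean of all tested compounds plus 3 SD, set per screening campaign, cut at about 17% in these data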
ALR H2O2 inh: human ALR oxidase inhibition via reduced H2O2; inhibition, % (no concentration beside the values); P55789; purified ALR, DTT oxidation, H2O2 HRP-luminol luminescence; 290,000 compounds, 3.8% hits;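 active means mean replicate inhibition above about 79%, with every replicate also reaching it, limit read from the data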
PolyA inhibitor: yeast polyadenylation inhibition | S. cerevisiae SKY197-pL101 polyadenylation reporter, beta-gal luminescence; efflux-impaired pdr1/pdr3 knockout yeast; score 100 = 6 SD above DMSO | 300,000 compounds, 0.02% hits | activity score, % at 12 µM | AID 1875;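 active means lowest replicate activity score at least 50, where 100 means six control SD above control mean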;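 further: yeast exposed to compound for 9 h at 30 °C; higher score means more reporter readthrough which indicates perturbed polyadenylation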
IDE cell inh: inhibitors of human insulin-degrading enzyme in cells; P14735; inhibition, % at 5.59 µM; HEK cells, FAbetaB cleavage, fluorescence polarization; 320,000 compounds, 0.41% hits;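 active means percent inhibition above the average of all tested compounds plus 3 SD, set per screening campaign, cut at about 16% in these data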;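 further: IDE supplied by intact live HEK cells; FP after avidin binding of uncleaved biotin substrate so inhibition keeps polarization high; 0% = DMSO wells and 100% = 60 µM reference IDE inhibitor Ii1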
An asterisk follows results filed as active; ? = inconclusive; . = no result given.

SMILES	M18AAP inhibitor	CaV13 FRET inh	IDE act	ALR H2O2 inh	PolyA inhibitor	IDE cell inh
Nc1[nH]c2cc([N+](=O)[O-])ccc2c1-c1ccccn1	2	-11	-12	92*	-22	11
Cc1ccc(S(=O)(=O)N/N=C/c2ccc(OCC(=O)NC(C)C)cc2)cc1	3	.	8	20	-3	4
NC(CSS(=O)(=O)O)=NCCC12CC3CC(CC(O)(C3)C1)C2	18	-5	1	85*	2	10
O=C(CSc1ccc(-c2ccco2)nn1)Nc1ccccc1	-1	2	7	98*	-11	2
CCc1nnc(NC(=O)CSc2ncc(-c3ccccc3)[nH]2)s1	4	-7	6	99*	5	9
C[C@@H]1COc2cccc(N3CCCCC3)c2S(=O)(=O)N1	.	-4	.	.	.	.
Cc1[nH]c2ccc(C(=O)N3CCC(C(N)=O)CC3)cc2c1C	.	-5	3	?	.	2
COc1cc(NC(=O)CSc2nc3[nH]c(=O)cc(O)c3s2)cc(OC)c1OC	.	-3	-2	99*	.	7
CCc1cc(=O)n2[nH]c(C)c(-c3ccc(OC)cc3)c2n1	-8	-5	-2	33	5	5
CC1=NN2C(=N)/C(=C\c3cc(C)n(Cc4ccccc4)c3C)C(=O)N=C2S1	-1	-4	.	97*	-22	7
CC(=O)c1ccc(OCC(=O)N2CCCC(Nc3ccc(C)c(C)c3)C2)cc1 (stereo unspecified)	26	-7	4	85*	-5	10
c1cc2c(cc1Nc1nc(-c3ccc4c(c3)OCO4)cs1)OCCO2	4	-4	2	-7	-2	9
Cc1nnc(NC(=O)CSc2nnc(C)c(=O)n2N)s1	1	-3	-2	-14	-7	1
CN1C(=O)CS(=O)c2ccc(C(=O)NCCC3=CCCCC3)cc21 (stereo unspecified)	30*	-11	3	.	0	6
CC1(c2nc3ccccc3[nH]2)CCC(=O)N1Cc1ccc(F)cc1 (stereo unspecified)	.	-4	.	.	.	.
COc1cccc(/C=C2/SC(=O)N(CC(=O)N3CCc4ccccc4C3)C2=O)c1OCC(=O)O	16	-5	3	98*	-1	-4
COc1cccc(-c2nc(CS(=O)CC(=O)NC3CCCC3)c(C)o2)c1 (stereo unspecified)	-6	-9	1	99*	1	3
C=CC[n+]1c(-c2ccc(Cl)cc2Cl)csc1Nc1c(C)n(C)n(-c2ccccc2)c1=O	4	-5	6	94*	-8	0
Cc1sc2nc(CSCC(=O)Nc3ccccc3C#N)[nH]c(=O)c2c1C	12	-5	2	98*	4	2
Cn1ccnc1SCC(=O)Nc1cccc(C(F)(F)F)c1	-1	.	-3	100*	2	7
COc1cccc(NC(=O)c2cc(OC)c(OC)c(OC)c2Br)c1	-3	-2	1	97*	-3	-2
Cc1ccc(CS(=O)Cc2ccc(C(=O)NC3CCC(C)CC3)o2)cc1 (stereo unspecified)	-1	-5	4	61	2	4
N#Cc1c(NC(=O)C(=O)NCCCN2CCOCC2)sc2c1CCCC2	4	-3	0	96*	26	2
O=[N+]([O-])/C(C(Cl)=C(Cl)Cl)=C(\Sc1ccccc1)N1CCCCC1	4	-17	-2	98*	26	6
Cc1cc(C(=O)NCCc2ccc(Cl)cc2)no1	4	-4	7	1	3	-2
SMILES	M18AAP inhibitor	CaV13 FRET inh	IDE act	ALR H2O2 inh	PolyA inhibitor	IDE cell inh
CCN(CC)CCn1c2c(c(SCC(=O)Nc3ccc(C)c(F)c3)nc1=O)CCCC2	.	-5	6	97*	-25	1
CC(=O)Nc1ccc(C2=NN(c3ccccc3)C(c3ccccc3)C2)cc1 (stereo unspecified)	7	-19	-1	96*	-6	3
O=C(c1cccc(Cl)c1)N1CCC(=O)N(C(COCc2ccccc2)Cc2ccccc2)CC1 (stereo unspecified)	-2	55*	0	-9	-6	0
CCOc1ccc(-n2c(SCC(=O)Nc3ccc(C(=O)O)cc3)nc3ccccc3c2=O)cc1	-1	0	4	.	4	0
COc1ccc(CNC(=O)COC(=O)C(CCSC)NC(=O)c2ccco2)cc1OC (stereo unspecified)	.	-2	-1	-1	.	-4
CCc1cccc(CC)c1NC(=O)COC(=O)C1(C)CC1(Cl)Cl (stereo unspecified)	5	1	8	-2	4	-4
Cc1ccc(S(=O)(=O)N2CCCC(C(=O)O)C2)s1 (stereo unspecified)	10	5	7	87*	25	1
CC(c1ccccc1)n1c(Cn2ncc3ccccc3c2=O)n[nH]c1=S (stereo unspecified)	7	-16	-7	40	-9	-2
Cn1c(CO)cnc1SCc1ccc([N+](=O)[O-])cc1	9	.	3	.	-8	-6
